Compound activity from PubChem BioAssay.
The list is not random: actives were taken first. Their share in the collection is about 21%.
NS1 inh: blocks influenza NS1 protein function; Potency, µM (titrated, usually from 46.1 µM), without a hit: at the highest dose activity, positive = more growth; 270,000 tested, 0.4% active; calls by dose curve; note: potency is the fitted concentration of half-maximal effect; actives are rising curves; nearly all actives have a fitted effect of over 50% in size
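Recovery from NS1-induced slow growth read by OD600 in budding yeast switched to galactose assay medium (pH 6.0, -URA) at 1:100 dilution. Compound 23 nl per well; the matching strain lacking NS1 serves as control.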
Pf growth 96h: P. falciparum growth inhibition at 96 hour, primary screen for plastid delayed-death inhibitors | P. falciparum luciferase reporter growth, 96 h | Potency, µM (highest dose often 28.7 µM), for the others: top-dose activity change, negative = inhibition, hits mostly inhibitors | 320,000 tested, 6.9% active; note: potency is the fitted concentration of half-maximal effect; % is set by controls: 0 for no effect and ±100 for the full control effect
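96 h incubation, 37 C, 5% CO2, of luciferase-reporter P. falciparum-infected RBCs (2% hematocrit, 0.05% parasitemia final) with test compounds; endpoint luminescence.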
CHX counter: affects cycloheximide protein synthesis inhibition readout, counter-screen | AID 2314 | max response, % | cell reporter, cycloheximide protein synthesis inhibition counterscreen | 300,000 tested, 12% active; in the data active = max response mostly above about 13%, no sharp cut-off; inactive = mostly below about 14%; note: read at 38.3 µM for the half of the compounds with a filed dose; 0% is about no effect
Shiga inhibitor: Shiga toxin inhibition; 290,000 tested, 9.2% active; inhibition, % at 38.7 µM; AID 2315; Vero cells, Shiga toxin protein synthesis inhibition reporter; in the data active = inhibition mostly above about 28%, no sharp cut-off; inactive = mostly below about 43%; note: 0% is about no effect
Pf growth 48h: P. falciparum growth inhibition at 48 hours (one generation) | AID 504832 | 310,000 tested, 5.9% active | P. falciparum luciferase growth in erythrocytes, 48 h | Potency, µM (top dose mostly 28.7 µM), for the others: at the highest dose activity change, negative = inhibition, hits mostly inhibitors; note: potency is the fitted concentration of half-maximal effect; % is set by controls: 0 for no effect and ±100 for the full control effect
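Parasite viability was followed by luminescence of a genomically integrated firefly luciferase. Cultures held 0.1% parasitemia at 2% hematocrit (final), incubated under 5% CO2 at 37 C.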
Giardia FBPA inh: blocks Giardia fructose-bisphosphate aldolase activity. Potency, µM (titrated, usually from 59.6 µM), without a hit: at the top dose activity, negative = inhibition, actives largely listed as inhibitors. 290,000 tested, 0.71% active. purified Giardia FBPA. A8B2U2; note: potency is the fitted concentration of half-maximal effect; % is set by controls: 0 for no effect and ±100 for the full control effect; nearly all actives have a fitted effect of over 55% in size
Target sequence (A8B2U2 whole entry, looked up): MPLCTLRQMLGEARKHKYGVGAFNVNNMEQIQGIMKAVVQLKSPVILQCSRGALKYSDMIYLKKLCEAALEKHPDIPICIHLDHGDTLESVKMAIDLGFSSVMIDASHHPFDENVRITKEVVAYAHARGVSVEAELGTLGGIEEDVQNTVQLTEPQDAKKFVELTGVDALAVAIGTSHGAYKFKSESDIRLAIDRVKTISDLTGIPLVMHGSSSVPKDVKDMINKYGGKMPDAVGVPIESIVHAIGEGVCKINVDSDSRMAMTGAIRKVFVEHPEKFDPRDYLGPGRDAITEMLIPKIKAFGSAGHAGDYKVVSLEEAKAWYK
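40 nM FBPA preincubated 10 min at RT with compound (up to 57.5 uM final), then substrate plus GAPDH/TPI/NAD/arsenate coupling and diaphorase/resazurin added. Fluorescence read after 20 min at RT, 525/598 nm.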
* marks the source's active call; other numbers are inactive results; ? = inconclusive; . = no result shown; + = active, no number; [ ] = remark or other dose. Unless noted, calls come from the whole dose curve; as a rule, active = well fitted curve in the direction sought with a large enough effect; inconclusive = small, poorly fitted or top-dose-only effect, or another doubt; inactive = no such curve, though single readings can be large; an effect the other way counts as inactive or inconclusive.

SMILES	NS1 inh	Pf growth 96h	CHX counter	Shiga inhibitor	Pf growth 48h	Giardia FBPA inh
CCCCN(C)CCCNC(=O)CCn1nc(-c2ccccc2)ccc1=O	-9%	0.12µM*	1	3	1%	0%
CCCNC(=O)CSc1ccc(S(=O)(=O)N2CCCC2)cn1	.	-4%	.	.	13%	.
O=C1C(Cc2ccccc2)Nc2ncnc(N3CCc4ccccc4C3)c2N1Cc1ccc(Cl)cc1 (stereo unspecified)	.	6.6µM*	.	.	15µM*	.
O=C1CCC(C(=O)N2CCCCCC2)CN1Cc1cccc(C(F)(F)F)c1 (stereo unspecified)	-5%	21%	-4	-12	0%	1%
COc1ccc(C(=O)NC2CCN(CC(=O)NCc3ccccc3F)CC2)cc1	8%	-11%	-2	-5	-17%	3%
CC(C)OCCCNC(=O)c1cc(S(=O)(=O)N2CCc3ccccc32)cn1C	-13%	10%	1	-5	-5%	4%
CC(C)(C)c1csc(NC(=O)c2ccc3nccnc3c2)n1	19%	?	63*	80*	-8%	-7%
COc1ccc(CNC(=S)N/N=C(\C)c2ccc(OC)cc2)cc1	-4%	?	15	64*	10%	-3%
COc1ccc(NC(=O)c2oc3ccccc3c2C)cn1	9%	-65%	5	-17	-11%	.
CCN(CC(=O)NCc1ccc(F)cc1)C(=O)c1cccnc1SC	14%	16%	-7	-5	-12%	-9%
COc1ccc(/C=C/C(=O)N2CCN(c3ccccn3)CC2)cc1	-21%	-12%	24*	30*	8%	.
Cc1nc2cc(NC(=O)C3COc4ccccc4O3)ccc2s1 (stereo unspecified)	-14%	38%	61*	54*	114%	2%
CCOc1ccc(NC(=O)COc2ccc(C(=O)NC(C)c3ccc(S(N)(=O)=O)cc3)cc2OC)cc1 (stereo unspecified)	.	?	.	.	12µM*	.
COc1ccccc1OCC(=O)Nc1ccc(NC(=O)COc2ccccc2OC)cc1	16%	-24%	6	-8	?	.
CCC(=O)N1CCc2cc(Br)cc(S(=O)(=O)N3CCCCC3CC)c21 (stereo unspecified)	9%	?	-4	-7	1µM*	-1%
CCOc1cnc(-c2ccc(OC)cc2)o1	-1%	78%	15*	55*	80%	3%
Cc1nnc(SC2CC(=O)N(c3ccccc3)C2=O)s1 (stereo unspecified)	-4%	156%	4	0	27%	-6%
O=C(N/N=C/c1cc(O)ccc1Br)c1cccnc1	-51%	6%	-3	2	13µM*	?
Cc1ccn2cc(C(=O)NCc3ccco3)nc2c1	.	4%	25*	58*	84%	0%
COc1ccc(Cl)cc1NC(=O)C(C)N(C)Cc1cccc(Cl)c1Cl (stereo unspecified)	-2%	6.6µM*	-3	-16	12µM*	-8%
COc1ccc(S(=O)(=O)N2CCN(C(=O)NCc3ccc(C)cc3)CC2)cc1	-14%	-7%	-2	15	?	10%
CCOc1ccc(NC(=O)c2ccccc2CO)cc1	-17%	.	31*	39	.	-2%
O=[N+]([O-])c1ccc(-c2nc(NCc3cccnc3)c3ccccc3n2)cc1	0%	15µM*	23*	53*	1%	-4%
c1ccc(-c2csc(NNC3=NCCCCC3)n2)cc1	15%	?	39*	39	.	?
COC(=O)c1ccc(Nc2nc(C)nc3c2nnn3Cc2ccccc2)cc1	10%	?	-2	-10	-23%	5%
SMILES	NS1 inh	Pf growth 96h	CHX counter	Shiga inhibitor	Pf growth 48h	Giardia FBPA inh
C[C@@]12CC(=O)C3=C(CCCC3=O)N1CCc1ccccc12	.	.	.	.	.	-2%
Cc1ccc2c(c1)N(C(=O)CCC(=O)Nc1ccccc1Cl)CC(C)O2 (stereo unspecified)	-7%	?	-1	16	?	2%
CCOP(=O)(OCC)C(NS(=O)(=O)c1ccccc1)C(Cl)(Cl)Cl (stereo unspecified)	-3%	41%	1	-1	-11%	-10%
Cc1ccc(O)c(NC(=S)NC(=O)/C=C/c2ccco2)c1	13%	30%	47*	67*	96%	-9%
CC(C)(O)C#Cc1ccc(C(=O)NCc2cccs2)s1	-6%	9.3µM*	26*	33	17%	1%
CCOC(=O)c1ccccc1NC1c2ccccc2C(=O)N1C1CCN(C(=O)OCC)CC1 (stereo unspecified)	-74%	?	7	-3	1.7µM*	-15%
C=CCOC(=O)C1=C[C@@H](c2ccccc2)[C@H](CCCO)[C@@H](OCC)O1	2%	11%	-3	-11	3%	12%
COc1cc(Cl)cc(C2NC(=O)NC(C)=C2C(C)=O)c1OCC(=O)O (stereo unspecified)	-1%	13%	-6	-5	.	0%
COc1ccc(-c2noc(Cn3cc(S(=O)(=O)N4CCCC4)ccc3=O)n2)cc1	.	-25%	.	.	?	.
O=C(Nc1ccc2ccccc2c1)c1cn(-c2ccccc2)nc1-c1cccs1	8%	13µM*	10	32	?	-5%
CCOc1ccccc1NC(=O)c1sc2ncn(CC(=O)N3CCOCC3)c(=O)c2c1C	-3%	6%	1	-5	8%	4%
O=C(CCC(=O)c1cccs1)Nc1ccc(N2CCCCC2)cc1	.	-12%	45*	86*	103%	-4%
Cc1ccc2cc(C(c3nnnn3C3CCCC3)N(Cc3ccco3)Cc3cccs3)c(=O)[nH]c2c1 (stereo unspecified)	26%	?	8	-4	.	0%
Cc1cc(/C=N/NC(=O)c2ccccc2F)c(C)n1-c1ccccc1	.	-15%	25*	67*	252%	-10%
Cc1ccc(C#CC2C=CC(Oc3ccc4c(c3)OCO4)C(CO)O2)c(C)c1 (stereo unspecified)	.	.	.	.	.	0%[12.9 µM]
CCN(CC)CCCNC(=O)c1cc(-c2ccc3c(c2)OCO3)on1	6%	-14%	6	26	11%	-1%
O=C(N/N=C/c1ccncc1)C1CC1C(=O)N/N=C/c1ccncc1 (stereo unspecified)	7%	55%	5	-6	-6%	-3%
O=C(Nc1ccc(Cl)cn1)c1ccc2[nH]c(=O)c(=O)[nH]c2c1	0%	2%	12*	27	42%	1%
Cc1cc(C(=O)CSC(C)c2nc3ccccc3c(=O)[nH]2)c(C)n1C (stereo unspecified)	-2%	.	4	-3	-7%	-22%
COc1ccccc1C(=O)N=C1SC2CS(=O)(=O)CC2N1c1ccccc1 (stereo unspecified)	-5%	?	9.8*	22	23%	11%
COCc1ccc(CN2CCCC(C(=O)Nc3ccc(-c4cccc(OC)c4)cc3)C2)o1 (stereo unspecified)	-15%	7%	13	10	?	.
C=C(C)C(=O)OCCOC(=O)C(=C)C	.	.	1	10	.	3%
CCCS(=O)(=O)N1CCC(C(=O)NCc2ccccc2Cl)CC1	6%	10µM*	17*	22	24%	-2%
Cc1ccc(CN2CCNC(=O)C2CC(=O)N(C)C(C2CC2)C2CC2)o1 (stereo unspecified)	-5%	13µM*	2	26	31%	-5%
COc1ccc(C(=O)NCCNc2ncc(C(F)(F)F)cc2Cl)cc1[N+](=O)[O-]	0%	?	-4	-11	?	.
CCOC(=O)c1c(C)n(CC(O)CN(CC)CC)c2cc(Br)c(OC)cc12 (stereo unspecified)	.	15µM*	1	-16	?	3%
